Data from PubChem BioAssay (Tox21).
Inconclusive results are not listed. Calls of active or inactive are those of the source. Unless noted, calls follow the shape of the full dose curve.

Columns and labels:
[1] = qHTS assay to identify small molecule antagonists of the estrogen related receptor signaling pathway with the pleiotropic PPARgamma coactivator (PGC) from Tox21 10K library - cell viability counter screen (AID 1224840; active = well fitted cell-killing curve with a large enough effect in the repeat runs, not every such curve was filed as active; also: nearly all actives have a fitted effect of over 40% in size)
Outline: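 Following seeding of 2,000 PGC/ERR cells/well and 6 hours' incubation, test compounds were delivered in DMSO. The plates then sat 17.5 hours at 37 C before a fluorogenic live-cell protease reagent (CellTiter-Fluor) was read after 30 min.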

[2] = qHTS assay to identify small molecule antagonists of the estrogen related receptor signaling pathway with the pleiotropic PPARgamma coactivator (PGC) from Tox21 10K library (AID 1224841; call rule not given here; also: actives are mostly falling curves and most rising ones were filed inactive; nearly all actives have a fitted effect of over 50% in size)
Outline: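 qHTS antagonist format: PGC/ERR cells, 2k/well, compound in DMSO by pin transfer after 6 h attachment, 18 h treatment at 37 C, One-Glo luminescence read at 30 min.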

[3] = qHTS assay to identify small molecule agonists of the estrogen related receptor signaling pathway with the pleiotropic PPARgamma coactivator (PGC) from Tox21 10K library (AID 1224842; active = well fitted curve in the direction sought with a large enough effect in the repeat runs; an effect the other way counts as inactive or inconclusive; also: nearly all actives have a fitted effect of over 15% in size; also: potency is read from the fitted curve at half-maximal effect)
Outline: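 Luminescence from One-Glo (30 min, room temperature) measured after PGC/ERR cells had 18 h at 37 C with pinned compound (23 nL in DMSO). Cells had been seeded at 2,000 per well and pre-incubated 6 h.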

[4] = molecular target: Thyrotropin receptor (Homo sapiens) (UniProt P16473); assay: qHTS assay to identify small molecule agonists of the thyroid stimulating hormone receptor (TSHR) signaling pathway (AID 1224843); also: nearly all actives have a fitted effect of over 45% in size
Chain of Thyrotropin receptor (Homo sapiens) (P16473 whole entry, looked up): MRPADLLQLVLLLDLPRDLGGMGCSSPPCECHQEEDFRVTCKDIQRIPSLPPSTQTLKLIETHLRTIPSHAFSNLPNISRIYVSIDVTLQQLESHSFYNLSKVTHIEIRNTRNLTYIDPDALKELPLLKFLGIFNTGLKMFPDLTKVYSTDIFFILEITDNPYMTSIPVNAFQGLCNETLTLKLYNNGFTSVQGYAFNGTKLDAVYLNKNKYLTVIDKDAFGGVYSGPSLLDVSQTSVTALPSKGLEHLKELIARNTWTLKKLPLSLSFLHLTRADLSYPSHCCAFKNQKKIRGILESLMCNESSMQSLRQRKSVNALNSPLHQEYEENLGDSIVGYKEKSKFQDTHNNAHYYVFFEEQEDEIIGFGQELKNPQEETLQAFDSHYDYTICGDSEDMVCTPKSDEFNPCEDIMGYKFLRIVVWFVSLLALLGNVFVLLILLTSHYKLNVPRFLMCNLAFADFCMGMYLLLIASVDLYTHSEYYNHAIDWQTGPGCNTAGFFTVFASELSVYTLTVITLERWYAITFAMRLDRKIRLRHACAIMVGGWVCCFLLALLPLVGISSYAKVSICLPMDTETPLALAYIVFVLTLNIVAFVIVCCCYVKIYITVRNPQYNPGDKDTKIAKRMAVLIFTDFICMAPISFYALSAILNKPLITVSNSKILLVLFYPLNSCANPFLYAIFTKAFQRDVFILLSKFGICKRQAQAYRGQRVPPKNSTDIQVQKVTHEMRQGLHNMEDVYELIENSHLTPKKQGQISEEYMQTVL
Outline: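 HEK293 cells stably bearing the thyrotropin receptor were plated at 800 cells/well and challenged with compound (30 min, RT). Accumulated cAMP was quantified via cAMP-d2 competing for cryptate-tagged antibody.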

[5] = qHTS assay to identify small molecule agonists of the hypoxia (HIF-1) signaling pathway - cell viability counter screen (AID 1224844); also: nearly all actives have a fitted effect of over 50% in size
Outline: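 Cells (HRE-bla ME-180, 2,000 per well) sat 5 hrs at 37C, got compound for 17 hrs, were read for CCF4-AM FRET, and were finally lysed with CellTiter-Glo for a 30 min room-temperature luminescence read.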

[6] = qHTS assay to identify small molecule agonists of H2AX (AID 1224845; active = well fitted activation curve with a large enough effect in the signal ratio in the repeat runs, not every such curve was filed as active; the % refers to the signal ratio)
Outline: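 Phospho-H2AX Ser139 measured by HTRF (ex 320 nm; em 665 and 620 nm) after 24 hr antibody incubation. Compounds, 15 concentrations, 0.76% DMSO, were applied to CHO-K1 cells for 3hr at 37C before lysis.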

[7] = qHTS assay to identify small molecule agonists of the hypoxia (HIF-1) signaling pathway (AID 1224846; active = well fitted activation curve with a large enough effect in the signal ratio in the repeat runs, not every such curve was filed as active; the % refers to the signal ratio)
Outline: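 A low-serum medium (0.5% dialyzed FBS) holding 2,000 HRE-bla ME-180 cells per well is preincubated for 5 hrs, dosed with compounds by pintool, and kept a further 17 hrs at 37C, 5% CO2 before CCF4-AM FRET detection of beta-lactamase.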

[8] = qHTS assay to identify small molecule agonists of H2AX - cell viability counter screen (AID 1224847);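 also: wild-type CHO-K1 cells; top concentration of the series differs between compounds; nearly all actives have a fitted effect of over 30% in size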
Outline: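 CHO-K1 wt, 1000 cells/well, o/n 37C; cpds 15 conc, 3 h 37C, 0.76% DMSO; CellTiter-Glo, 30 min RT, luminescence.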

[9] = qHTS assay to identify small molecule antagonists of the estrogen related receptor (ERR) signaling pathway from Tox21 library (AID 1224848; active = well fitted curve in the direction sought with a large enough effect in the repeat runs; an effect the other way counts as inactive or inconclusive; also: nearly all actives have a fitted effect of over 50% in size)
Outline: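 Reading was by luminescence 30 min after ONE-Glo addition. Before that, ERR cells at 2,000 per well had rested 6 h at 37 C/5% CO2 and then received pin-tooled compounds in DMSO for 18 h at 37 C.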

[10] = qHTS assay to identify small molecule agonists of the estrogen related receptor (ERR) signaling pathway from Tox21 library (AID 1224849); details: ERR reporter cell line, ONE-Glo luciferase, 18 h; at 92.4 µM (top of the series) unless noted; also: nearly all actives have a fitted effect of over 15% in size
Outline: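 Screening used an NTP-provided ERR luciferase cell line. Compounds in DMSO were added 6 h after seeding and left 18 h at 37 C before a 30 min ONE-Glo step and luminescence reading.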
% is scaled to controls: 0 for no effect and ±100 for the full control effect.

CCCC(C)C(O)CC (configuration not stated)
inactive: outcome [1] | Potency [2] | Potency [3] | Potency [4] | outcome [5] | outcome [6] | outcome [7] | outcome [8] | outcome [9] | activity change, positive = activation [10] -0.957%

CC(C)OC(=O)C(C(=O)OC(C)C)=C1SC=CS1
inactive: outcome [1] | Potency [2] | Potency [3] | Potency [4] | outcome [5] | outcome [6] | outcome [7] | activity change, positive = activation [10] -19.5% [at 42.5 µM]

C=CC(=O)CC
inactive: outcome [1] | Potency [2] | Potency [3] | Potency [4] | outcome [5] | outcome [6] | outcome [7] | outcome [8] | outcome [9] | activity change, positive = activation [10] -1.79%

CCN1CCN(C(=O)N[C@@H](C(=O)N[C@@H]2C(=O)N3[C@@H]2SC(C)(C)[C@H]3C(=O)O)c2ccccc2)C(=O)C1=O
inactive: outcome [1] | Potency [2] | Potency [3] | Potency [4] | outcome [5] | outcome [6] | outcome [9] | activity change, positive = activation [10] 8.89% [at 42.5 µM]

COc1cnc(NS(=O)(=O)c2ccc(N)cc2)nc1
inactive: outcome [1] | Potency [2] | Potency [3] | Potency [4] | outcome [5] | outcome [6] | outcome [7] | outcome [9] | activity change, positive = activation [10] 4.16% [at 42.5 µM]

Cc1ccc(N)nc1
inactive: outcome [1] | Potency [2] | Potency [3] | Potency [4] | outcome [5] | outcome [6] | outcome [7] | outcome [8] | outcome [9] | activity change, positive = activation [10] 3.66%

COc1ccc2cc(CCC(C)=O)ccc2c1
active: Potency [3] 13.3 µM | activity change, positive = activation [10] 114% [at 42.5 µM]
inactive: outcome [1] | Potency [2] | Potency [4] | outcome [5] | outcome [6] | outcome [8] | outcome [9]

O=C(O)CCCCCCCCCC(=O)O
inactive: outcome [1] | Potency [2] | Potency [3] | Potency [4] | outcome [5] | outcome [6] | outcome [7] | outcome [8] | outcome [9] | activity change, positive = activation [10] 3.45%

CC[C@@]1(c2ccccc2)NC(=O)N(C)C1=O
inactive: outcome [1] | Potency [2] | Potency [3] | Potency [4] | outcome [5] | outcome [6] | outcome [8] | outcome [9] | activity change, positive = activation [10] 3.28% [at 42.5 µM]

CCCCC(CC)COC(=O)CC#N (configuration not stated)
inactive: outcome [1] | Potency [2] | Potency [3] | Potency [4] | outcome [5] | outcome [6] | outcome [7] | outcome [8] | outcome [9] | activity change, positive = activation [10] -0.23%

CC(C)(Sc1cc(C(C)(C)C)c(O)c(C(C)(C)C)c1)Sc1cc(C(C)(C)C)c(O)c(C(C)(C)C)c1
inactive: outcome [1] | Potency [2] | Potency [3] | Potency [4] | outcome [5] | outcome [6] | outcome [8] | outcome [9] | activity change, positive = activation [10] 3.41% [at 42.5 µM]

C[C@]12C=CC(=O)C=C1[C@@H](F)C[C@@H]1[C@@H]2[C@@H](O)C[C@@]2(C)[C@H]1CC[C@]2(O)C(=O)CO
active: Potency [3] 6.68 µM
inactive: outcome [1] | Potency [2] | Potency [4] | outcome [5] | outcome [6] | outcome [7] | outcome [8] | outcome [9] | activity change, positive = activation [10] -4.03% [at 42.5 µM]

C[n+]1ccccc1/C=N/O
inactive: outcome [1] | Potency [2] | Potency [3] | Potency [4] | outcome [5] | outcome [6] | outcome [8] | outcome [9] | activity change, positive = activation [10] 0.0992% [at 42.5 µM]

CC(=O)SC[C@@H](C)C(=O)N1CCC[C@H]1C(=O)N[C@@H](Cc1ccccc1)C(=O)O
inactive: outcome [1] | Potency [2] | Potency [3] | Potency [4] | outcome [5] | outcome [6] | outcome [7] | outcome [8] | outcome [9] | activity change, positive = activation [10] 7.31% [at 42.5 µM]

CCCCCCC(=O)c1ccccc1
inactive: outcome [1] | Potency [2] | Potency [3] | Potency [4] | outcome [5] | outcome [6] | outcome [7] | outcome [8] | outcome [9] | activity change, positive = activation [10] 3.5%

NNC(=O)OCc1ccccc1
inactive: outcome [1] | Potency [2] | Potency [3] | Potency [4] | outcome [5] | outcome [6] | outcome [7] | outcome [8] | outcome [9] | activity change, positive = activation [10] -10.3%

C/C=C(\C)C(=O)OC/C=C(\C)CCC=C(C)C
inactive: outcome [1] | Potency [2] | Potency [3] | outcome [5] | outcome [6] | outcome [9] | activity change, positive = activation [10] 10.5%

C=CCCCCCCCCOC(C)=O
inactive: outcome [1] | Potency [2] | Potency [3] | outcome [5] | outcome [6] | outcome [7] | outcome [8] | outcome [9] | activity change, positive = activation [10] 7.36%

CN1C(CCl)Nc2cc(Cl)c(S(N)(=O)=O)cc2S1(=O)=O (configuration not stated)
inactive: outcome [1] | Potency [2] | Potency [3] | outcome [5] | outcome [6] | outcome [7] | outcome [8] | outcome [9] | activity change, positive = activation [10] 0.151% [at 42.5 µM]

CC(C)(C)C(=O)CC(=O)C(C)(C)C
inactive: outcome [1] | Potency [3] | Potency [4] | outcome [5] | outcome [6] | outcome [7] | outcome [8] | outcome [9] | activity change, positive = activation [10] 3.23%

COc1cc2nc(N3CCN(C(=O)C4CCCO4)CC3)nc(N)c2cc1OC (configuration not stated)
inactive: outcome [1] | Potency [2] | Potency [3] | outcome [5] | outcome [6] | outcome [8] | outcome [9]

CC(CN1CC(=O)NC(=O)C1)N1CC(=O)NC(=O)C1 (configuration not stated)
inactive: outcome [1] | Potency [2] | Potency [3] | outcome [5] | outcome [6] | outcome [8] | outcome [9] | activity change, positive = activation [10] -5.55%

Cc1ccc(O)c([N+](=O)[O-])c1
inactive: outcome [1] | Potency [2] | Potency [3] | outcome [5] | outcome [7] | outcome [8] | activity change, positive = activation [10] -16.2%
